Compounds with a hit are over-represented: about 4.6% of the library has one in this group of screens.
TRHR ag: activates the human TRH receptor. P34981. AID 493084. activation, % at 2 µM. TRHR cells, calcium flux fluo-8, FDSS agonist mode. 360,000 tested, 0.18% active
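In this calcium-flux screen, cells bearing human TRHR are dye-loaded with fluo-8, baselined for 10 cycles, then exposed to library compounds; positive kinetic calcium responses during the agonist phase mark hits, with TRH as control.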
D1 ag: activates the human D1 dopamine receptor; HEK293 T-REx D1 cells, calcium flux, agonist mode; activation, % at 2 µM; 360,000 tested, 1% active; AID 504660
Target sequence (P21728 whole entry, looked up): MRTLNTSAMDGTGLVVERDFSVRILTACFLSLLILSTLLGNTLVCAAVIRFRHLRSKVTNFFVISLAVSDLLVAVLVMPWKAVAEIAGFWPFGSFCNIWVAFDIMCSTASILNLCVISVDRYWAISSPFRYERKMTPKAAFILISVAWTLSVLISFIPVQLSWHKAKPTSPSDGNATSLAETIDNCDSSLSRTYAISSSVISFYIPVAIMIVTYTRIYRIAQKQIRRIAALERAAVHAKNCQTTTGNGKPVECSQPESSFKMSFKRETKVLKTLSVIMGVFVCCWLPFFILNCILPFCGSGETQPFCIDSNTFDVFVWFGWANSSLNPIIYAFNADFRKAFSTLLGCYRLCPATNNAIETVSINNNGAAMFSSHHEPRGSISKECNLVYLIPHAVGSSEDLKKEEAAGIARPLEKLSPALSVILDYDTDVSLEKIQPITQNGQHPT
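Agonism was scored from calcium flux recorded over 180 s (1 read/s) after pintool compound addition, following a 10-cycle baseline. Cells were inducible force-coupled HEK293 TREx D1, plated overnight at 30 C and loaded with no-wash calcium dye.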
D1 potentiator: human D1 dopamine receptor positive modulation. P21728. HEK293 TREx D1 cells, calcium flux, dopamine EC20 potentiation. potentiation, % at 10 µM. 360,000 tested, 0.036% active. AID 504651; in the data active = potentiation above about 30%
TRHR PAM: allosterically enhances the human TRH receptor; P34981; TRHR cells, fluo-8 calcium fluorescence, EC20 TRH enhancement; enhancement, % at 2 µM; 360,000 tested, 0.66% active; AID 493056; in the data active = enhancement above about 30%
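Enhancer read-out: after compound pinning and an initial kinetic agonist-mode read, an EC20 of TRH (10 nM final) was injected and fluo-8 calcium signal (Ex 480/Em 530) followed at 1 s/cycle for 100 cycles in TRHR-expressing cells.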
D1 antagonist: blocks dopamine activation of the human D1 receptor. P21728. HEK293 TREx D1 cells, calcium flux, dopamine EC80; stronger effect = lower value. activity change, negative = inhibition, % at 10 µM. 360,000 tested, 3.2% active. AID 504652; in the data active = activity change below about -30%
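Cells carrying a force-coupled, tetracycline-inducible human D1 receptor report calcium flux. Each well gets a 10 s baseline, compound with 180 s monitoring, then an EC80 dopamine stimulus with a second 180 s kinetic read.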
Large screens that a line does not name were inactive. Cut-off read from the data, not from the text of the source, unless noted: active = activation above about 30%; inactive = the rest.

CCCOC(=O)C1[C@H]2C(=O)N(Cc3ccco3)C[C@]23C=C[C@H]1O3 (stereo partly specified)	D1 antagonist -61.5
C=CCn1c(N)c(C(=O)OC(C)(C)C)c2nc3ccccc3nc21	none
O=C1Nc2ccccc2OCc2c1cccc2[N+](=O)[O-]	none
COc1cccc(-n2c(=O)c3c(C)c(C)sc3n(CC(=O)Nc3ccccc3OC)c2=O)c1	none
COc1ccccc1C(=O)Nc1cccc(-c2cn3ccsc3n2)c1	none
CN(C)/N=C/c1ccc([N+](=O)[O-])cc1[N+](=O)[O-]	none
CCCC(C(=O)Nc1ccc(S(=O)(=O)N2CCOCC2)cc1)c1ccccc1 (stereo unspecified)	D1 ag 37
O=C(CCN(NC(=O)c1ccccc1)C1=NS(=O)(=O)c2ccccc21)NC1CCCCC1	none
COC(=O)c1ccc([C@H]2Nc3ccc(S(=O)(=O)Nc4cccc(C)c4)cc3[C@H]3C=CC[C@H]32)cc1	D1 antagonist -85
CCC1CN(C(=O)N2CCC(C(=O)NCc3ccccc3C)CC2)c2ccccc2O1 (stereo unspecified)	none
CSc1nc2cc(S(=O)(=O)N3CCCCC3)ccc2s1	D1 antagonist -31
CCCSc1nsc(NC(=O)Nc2ccc(F)cc2F)n1	D1 ag 33, D1 antagonist -60
CN1CCN(c2ccc(S(=O)(=O)N3CCCCC3)cc2NC(=O)c2ccc3ccccc3c2)CC1	D1 antagonist -50
COc1cccc(NC(=O)CN(c2ccc([N+](=O)[O-])cc2)S(=O)(=O)c2ccccc2)c1	none
COc1cccc(C(C2C(=O)CC(C)(C)CC2=O)C2C(=O)CC(C)(C)CC2=O)c1	none
Cc1nc2nc(NC(=O)c3ccc(C(C)(C)C)cc3)[nH]n2c(=O)c1Cl	none
CC[n+]1c(/C=C/C=C/N(C(C)=O)c2ccccc2)sc2cc(OC)ccc21	D1 ag 56
O=c1cc(CN2CCN(S(=O)(=O)c3ccccc3)CC2)nc2sc(-c3ccccc3Cl)nn12	none
C#CCOCCOCCOCCNc1nc(N2CCN(C(=O)CCCCCCCCCCNC(=O)Cn3cc(C[C@@H](C)O)nn3)CC2)nc(N2CCN(C(=O)CCCCCCCCCCNC(=O)[C@H](CCCCN)n3cc(C[C@@H](C)CC)nn3)CC2)n1	none
Cc1ccc(S(=O)(=O)c2nnn3c2nc(NCc2cccs2)c2sccc23)cc1C	D1 antagonist -59
Cc1ccc(S(=O)(=O)N2CCCCC2)cc1	none
O=C1/C(=C\c2ccco2)SC(=S)N1C1CCCCC1	D1 potentiator 34
O=C(COc1cccc(C(F)(F)F)c1)N1CCN(c2ccccc2O)CC1	D1 antagonist -34
O=C(COC(=O)C1CCN(c2ccc(C(F)(F)F)cn2)CC1)c1ccc(F)cc1	D1 ag 43, D1 antagonist -35
COCCCn1c(=O)/c(=C\c2ccccc2OC(F)F)s/c1=C(/C#N)C(=O)NCCOC	none
CCCOc1ccc(CNC(=O)C2CCN(C(=O)N3CCOc4ccccc43)CC2)cc1	D1 antagonist -32
Cc1sc2ncn(CC(=O)NCCCOC(C)C)c(=O)c2c1S(=O)(=O)N1CCN(c2ncccn2)CC1	D1 antagonist -64
O=c1cc(CN2CCN(S(=O)(=O)c3ccc(Cl)cc3)CC2)nc2sc(-c3ccccc3F)nn12	D1 antagonist -37
CCOc1ccc(N=C2NC(=O)S/C2=C\c2ccc(Cl)cc2)cc1	none
N#Cc1ccc(OCC(=O)Nc2cccc(S(=O)(=O)NC3=NCCCCC3)c2)cc1	none
COc1ccc(N2CCN(CCCNC(=O)c3cnn(-c4ccc(F)cc4)c3-n3cccc3)CC2)cc1	D1 ag 41
O=C(COc1ccc(F)cc1)N1CCCCCCC1	none
Cc1c(Cl)cccc1NC(=S)NCc1ccccc1Cl	none
CCCCCC(=O)Nc1c2c(nc3ccccc13)CCC2	TRHR PAM 32
Cn1c(=O)c(Nc2ccc(Cl)cc2)c2c3c(cccc31)C(=O)c1ccccc1-2	D1 ag 78
CC(=C/c1ccccc1)/C=N/n1c(C)n[nH]c1=S	TRHR PAM 32
Clc1ccc(/C=N/Nc2ccccn2)cc1	D1 antagonist -31
CCC(=O)Nn1c(C)nnc1C	none
Cc1ccc2nc3c(c(Nc4ccccc4)c2c1)CCC3	none
Cc1cc(Cl)ccc1NC(=O)CCC(=O)N/N=C/c1cc([N+](=O)[O-])ccc1O	none
Fc1ccc(-n2ncc3c(Nc4ccc5c(c4)OCCO5)ncnc32)cc1	none
Cc1cc(OCC(=O)NCc2cccnc2)ccc1[N+](=O)[O-]	none
S=c1sc2ccccc2n1CCc1ccncc1	D1 antagonist -39
COc1cc(OC)c(NC(=O)N2CCC(CN3CCOCC3)CC2)cc1Cl	none
Cc1ccc(S(=O)(=O)c2nnn3c2nc(N2CCC(C(N)=O)CC2)c2cc(Cl)ccc23)cc1C	D1 antagonist -33
Cc1nn(-c2ccccc2)c2sc(C(=O)N3CCc4ccccc4C3)cc12	TRHR PAM 32.0
COc1ccc2c(c1)C1(C)CC(C)(C)N2C(=O)N1c1ccccc1 (stereo unspecified)	D1 ag 56
COC(=O)c1cccc(NC(=S)Nc2ccc(Cl)c(Cl)c2)c1	D1 antagonist -31
COc1ccc(N(CCCN2C(=O)c3cccc4cccc(c34)C2=O)C(=O)c2ccncc2)cc1	none
O=C1OC(c2ccc(Cl)cc2)=C/C1=C/c1cccnc1	none
CCCCOc1ccc(CSC(=N)N)cc1Cl	D1 ag 65
CC(C)NC(=O)c1sc(=S)n2c1[nH]c(=O)c1ccc(C(=O)NCCc3ccc(Cl)cc3)cc12	D1 antagonist -59
Oc1ccccc1Nc1nc(NCc2ccco2)c2ccccc2n1	none
CCCCCOC(=O)NCC(O)c1ccccc1 (stereo unspecified)	D1 antagonist -34
O=C(CCN1CCOCC1)N/N=C/c1cc(Br)cc(Br)c1O	none
N#C/C(=C\c1cc(Cl)c(OCc2ccc(Cl)cc2)c(Cl)c1)C(N)=O	D1 antagonist -43
O=P(O)(CCc1ccccn1)CN1CCOCC1	none
Cc1ccc(CNC(=O)c2ccc3c(O)c(S(=O)(=O)c4ccc(Cl)cc4)c(=O)[nH]c3c2)cc1	none
O=[N+]([O-])c1cccc(NC(=S)Nc2nc(-c3ccc(Cl)cc3Cl)cs2)c1	D1 antagonist -30.8
NC(=O)[C@@H]1CCCN1Cc1nc(Cc2cccc(C(F)(F)F)c2)no1	none
COc1ccc(C(=O)C2CCCN(Cc3cn[nH]c3-c3ccccc3)C2)cc1OC (stereo unspecified)	D1 antagonist -30.5
CCc1cccc(NC(=O)Cn2cc(C=O)c3ccccc32)c1	D1 antagonist -30
Cc1ccc(NC(=O)C2CSC3(C)CCC(=O)N23)cc1S(=O)(=O)N1CCOCC1 (stereo unspecified)	none (no result: D1 potentiator)
Cc1cc(C)nc(NC2=NCC(=O)N2c2ccc3c(c2)OCCO3)n1	D1 antagonist -84
COCCn1c(C)cc(O)c(C(c2ccccc2OC)N2CCN(c3ccccc3)CC2)c1=O (stereo unspecified)	TRHR PAM 45
O=C(Nc1cccnc1)Nc1ccccc1Cl	none
Cc1cccc(N=C2NC(=O)/C(=C/C=C/c3ccco3)S2)c1C	none

Assay outcomes (PubChem)
